Read-out in experiment [1]: Monokine induced gamma interferon (MIG), CXCL9 (gene 4283)
As to the kind of experiment: BSK_BE3C_MIG: BioMAP Diversity Plus: BE3C Assay for Monokine induced gamma interferon (MIG) Biomarker Activity (AID 2283035).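 As to outcome: MIG protein measured by ELISA in BE3C cultures after 24 h of dosing.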 The conditions noted are these: primary human bronchial epithelial cells; actives raise or lower the signal. The method, boiled down:
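Primary human bronchial epithelial cells treated for 24 h; MIG levels measured by ELISA, fitted bidirectionally versus DMSO. Parallel SRB total-protein staining assessed cytotoxicity.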

Read-out in experiment [2]: Transforming growth factor beta 1 (TGFb1), TGFB1 (gene 7040)
Kind of experiment: BSK_BE3C_TGFb1: BioMAP Diversity Plus: BE3C Assay for Transforming growth factor beta 1 (TGFb1) Biomarker Activity (AID 2283036;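 as to outcome: TGF-b1 protein level measured by ELISA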). Particulars: primary human bronchial epithelial cells; actives raise or lower the signal. The method, boiled down:
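In this human primary bronchial epithelial system, an ELISA quantified TGF-b1 one day after dosing. Endpoint changes in either direction were fitted relative to DMSO.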

Read-out in experiment [3]: Plasminogen activator inhibitor-1 (PAI1), SERPINE1 (gene 5054)
Kind of experiment: BSK_BE3C_PAI1: BioMAP Diversity Plus: BE3C Assay for Plasminogen activator inhibitor-1 (PAI1) Biomarker Activity (AID 2283037). Particulars: primary human bronchial epithelial cells; actives raise or lower the signal. The method, boiled down: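 PAI-1 biomarker levels in treated human bronchial epithelial cells are determined by ELISA at 24 h. Both increases and decreases relative to DMSO are fitted.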

Read-out in experiment [4]: urokinase plasminogen activator (uPA), PLAU (gene 5328)
As to the kind of experiment: BSK_BE3C_uPA: BioMAP Diversity Plus: BE3C Assay for urokinase plasminogen activator (uPA) Biomarker Activity (AID 2283038).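 As to outcome: uPA protein level quantified by ELISA in cell cultures; uPA read one day after compound addition.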 The conditions noted are these: primary human bronchial epithelial cells; actives raise or lower the signal. The method, boiled down:
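Measured by ELISA: uPA from human primary bronchial epithelial cells 24 h after chemical treatment. Values derive from bidirectional curve fitting with DMSO serving as negative control. Total protein by SRB staining in parallel wells flagged overt cytotoxicity.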

Read-out in experiment [5]: Urokinase-type plasminogen activator receptor (uPAR), PLAUR (gene 5329)
As to the kind of experiment: BSK_BE3C_uPAR: BioMAP Diversity Plus: BE3C Assay for Urokinase-type plasminogen activator receptor (uPAR) Biomarker Activity (AID 2283039).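 As to outcome: cells exposed to compound for one day before measurement.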 Particulars: primary human bronchial epithelial cells; actives raise or lower the signal. The method, boiled down: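 A uPAR ELISA serves as the readout, taken 24 h after treating primary human bronchial epithelial cells. Responses in either direction are fitted against DMSO, which defines baseline activity.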

Read-out in experiment [6]: Interleukin-6 (IL6), IL6 (gene 3569)
As to the kind of experiment: BSK_CASM3C_IL6: BioMAP Diversity Plus: CASM3C Assay for Interleukin-6 (IL6) Biomarker Activity for (AID 2283040). The conditions noted are these: primary human coronary artery smooth muscle cells; actives raise or lower the signal.

Read-out in experiment [7]: Tissue plasminogen activator (tPA), PLAT (gene 5327)
As to the kind of experiment: BSK_BE3C_tPA: BioMAP Diversity Plus: BE3C Assay for Tissue plasminogen activator (tPA) Biomarker Activity (AID 2283041).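 As to outcome: tPA level quantified by ELISA one day after compound addition.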 The conditions noted are these: primary human bronchial epithelial cells; actives raise or lower the signal. The method, boiled down:
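Bidirectional curve fitting relative to DMSO defined activity, with tPA detected by ELISA in chemically treated human bronchial epithelial primary cells at 24 hours.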

Read-out in experiment [8]: Interleukin-8 (IL8), CXCL8 (gene 3576)
As to the kind of experiment: BSK_CASM3C_IL8: BioMAP Diversity Plus: CASM3C Assay for Interleukin-8 (IL8) Biomarker Activity (AID 2283042).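 Also: IL-8 protein level quantified by ELISA.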 Particulars: primary human coronary artery smooth muscle cells; actives raise or lower the signal.

Read-out in experiment [9]: Human Leukocyte Antigen - DR isotype (HLADR), HLA-DRA (gene 3122)
As to the kind of experiment: BSK_CASM3C_HLADR: BioMAP Diversity Plus: CASM3C Assay for Human Leukocyte Antigen - DR isotype (HLADR) Biomarker Activity (AID 2283043).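 Also: cell-surface HLA-DR protein level quantified by ELISA.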 Particulars: primary human coronary artery smooth muscle cells; actives raise or lower the signal.

Read-out in experiment [10]: Macrophage colony-stimulating factor (MCSF), CSF1 (gene 1435)
Kind of experiment: BSK_CASM3C_MCSF: BioMAP Diversity Plus: CASM3C Assay for Macrophage colony-stimulating factor (MCSF) Biomarker Activity (AID 2283044).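 Also: M-CSF protein amount quantified by ELISA after 24 h exposure.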 The conditions noted are these: primary human coronary artery smooth muscle cells; actives raise or lower the signal.

Structures are written as SMILES. The source made the active and inactive calls. The calls were made as follows: active = hit-call score of the fitted dose curve at least 0.9, where 1 is the maximum; inactive = score below 0.9.

As for `Cc1cc(Cc2ccc(N)c(C)c2)ccc1N`, the result in experiment [1], in experiment [2], in experiment [3], in [4], in experiment [5] and in experiment [6] was inactive. Moreover, the result in experiment [7], in [8], in experiment [9] and in [10] was inactive.
`CN(C)C(=O)NC1(c2ccccc2)CCN(CC[C@@]2(c3ccc(F)c(F)c3)CN(C(=O)c3ccccc3)CCO2)CC1`: the outcome in experiment [1], in [2], in [3], in experiment [4], in experiment [5] and in [6] was inactive. Further, the outcome in [7], in experiment [8], in [9] and in experiment [10] was inactive.
A word on the AC50: it is the concentration giving half of the maximal activity seen. For `CC(C)(O)c1ccc(CNC(=O)c2cccnc2Oc2ccc(F)cc2)cc1`, the result in experiment [1], in experiment [2], in experiment [3], in experiment [4], in experiment [5] and in [6] was inactive. In addition, the outcome in experiment [7], in experiment [8] and in experiment [10] was inactive. Also, the half-maximal activity concentration (AC50) in experiment [9] was 2.12 µM (active).
On to `O=C1NC(=O)C(c2ccccc2)(c2ccccc2)N1`, for which the result in experiment [1], in [2], in [3], in experiment [4], in [5] and in [6] was inactive. Also, the outcome in [7], in [8], in experiment [9] and in experiment [10] was inactive.
For `CC(=O)OC1CC(C)OC(C)O1` (stereo not given), the result in experiment [1], in experiment [2], in experiment [3], in experiment [4], in experiment [5] and in [6] was inactive. Also, the outcome in experiment [7], in experiment [8], in experiment [9] and in [10] was inactive.
`N[C@@H](Cc1c[nH]c2ccccc12)C(=O)O`: the outcome in experiment [1], in experiment [2], in experiment [3], in experiment [4], in experiment [5] and in experiment [6] was inactive. The outcome in experiment [7], in experiment [8], in experiment [9] and in experiment [10] was inactive.
Consider `NC1CCCCC1`, for which the outcome in experiment [1], in experiment [2], in experiment [3], in [4], in experiment [5] and in [6] was inactive. Besides, the result in experiment [7], in experiment [8], in experiment [9] and in experiment [10] was inactive.
`O=C(O)c1[nH]n(-c2ccc(S(=O)(=O)O)cc2)c(=O)c1N=Nc1ccc(S(=O)(=O)O)cc1`: the result in experiment [1], in experiment [2], in [3], in experiment [4], in [5] and in [6] was inactive. The result in experiment [7], in [8], in [9] and in [10] was inactive.
As for `CC(=O)O[C@]1(C(C)=O)CC[C@H]2[C@@H]3C=C(Cl)C4=CC(=O)[C@@H]5C[C@@H]5[C@]4(C)[C@H]3CC[C@@]21C`, the concentration at half-maximal activity (AC50) in experiment [1] was 31 µM (active); in [2], 31.5 µM (active); in experiment [3], 20 µM (active); in experiment [4] it was 38.2 µM (active); in [5], 32.4 µM (active); in experiment [7], 34.9 µM (active). Moreover, the outcome in [6], in experiment [8], in experiment [9] and in experiment [10] was inactive.
`Cc1cn([C@H]2C=C[C@@H](CO)O2)c(=O)[nH]c1=O`: the result in experiment [1], in [2], in [3], in experiment [4], in [5] and in experiment [6] was inactive. In addition, the outcome in experiment [7], in [8], in experiment [9] and in [10] was inactive.
Turning to `CCCCc1nc2cccnc2n1Cc1ccc(-c2ccccc2-c2nnn[nH]2)cc1`, the outcome in experiment [1], in [2], in experiment [3], in [4], in experiment [5] and in experiment [6] was inactive. The result in [7], in [8], in experiment [9] and in experiment [10] was inactive.
Regarding `CCCCCCCCCC[N+](C)(C)[O-]`, the outcome in [1], in experiment [2], in [3], in [4], in experiment [5] and in [6] was inactive. Also, the result in experiment [7], in experiment [8], in experiment [9] and in experiment [10] was inactive.
As to `CCOCCOCCO`, the outcome in [1], in [2], in [3], in experiment [4], in experiment [5] and in [6] was inactive. Further, the outcome in experiment [7], in experiment [8], in experiment [9] and in [10] was inactive.
Turning to `NCCOCCOCCN`, the result in experiment [1], in experiment [2], in experiment [3], in experiment [4], in experiment [5] and in experiment [6] was inactive. Besides, the outcome in experiment [7], in experiment [8], in experiment [9] and in experiment [10] was inactive.
With `CCCCOC(=O)CCCCC(=O)OCCCC`, the outcome in [1], in experiment [2], in experiment [3], in [4], in [5] and in experiment [6] was inactive. Besides, the outcome in [7], in [8], in experiment [9] and in [10] was inactive.
Consider `CCC(C)N(C)C(=O)c1cc2ccccc2c(-c2ccccc2Cl)n1` (stereo not given), for which the outcome in experiment [1], in experiment [2], in experiment [3], in [4], in [5] and in experiment [6] was inactive. Moreover, the outcome in [7], in experiment [8], in [9] and in experiment [10] was inactive.
Take `CC(=O)CC(c1ccccc1)c1c(O)c2ccccc2oc1=O` (stereo not given): the result in experiment [1], in experiment [2], in [3], in experiment [4], in [5] and in experiment [6] was inactive. The outcome in experiment [7], in [8], in [9] and in [10] was inactive.
For the molecule `CC1=C(C)S(=O)(=O)CCS1(=O)=O`, the result in [1], in experiment [2], in [3], in [4], in experiment [5] and in experiment [6] was inactive. Besides, the outcome in [7], in [8], in experiment [9] and in experiment [10] was inactive.
On to `Cn1cnc2c1c(=O)[nH]c(=O)n2C`, for which the result in [1], in [2], in experiment [3], in [4], in experiment [5] and in [6] was inactive. Also, the result in [7], in experiment [8], in [9] and in experiment [10] was inactive.
Consider `CC(=O)OCC(COC(C)=O)OC(C)=O`, for which the outcome in [1], in experiment [2], in [3], in [4], in experiment [5] and in experiment [6] was inactive. Moreover, the outcome in experiment [7], in experiment [8], in experiment [9] and in experiment [10] was inactive.
In the case of `CC(C)OC(=O)C(C)(C)Oc1ccc(C(=O)c2ccc(Cl)cc2)cc1`, the outcome in experiment [1], in experiment [2], in [3], in [4], in [5] and in [6] was inactive. Further, the outcome in experiment [7], in [8], in experiment [9] and in experiment [10] was inactive.

(Values after PubChem BioAssay (EPA / NIEHS).)
